Source: PubChem BioAssay
Only some compounds are listed: those with a hit (about 1.8% of all), similar ones and a draw of the others.
TLR4 MyD88 comp = blocks binding of human TLR4 to MyD88. O00206+Q99836. HeLa CL3-4 TLR4/MyD88 BLA complementation, FRET ratio. inhibition, % at 8.4 µM. actives 0.18% (n = 200,000); in the data active = inhibition above about 25%;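 note: 0% = vehicle and 100% = reference inhibitor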
NOD2 RIPK2 PPI = inhibitors of human NOD2-RIPK2 interaction. actives 0.38% (n = 360,000). O43353. CHO BLA complementation NOD2-RIPK2, CCF4 ratio. inhibition, % at 4.98 µM; in the data active = inhibition above about 21%;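 note: 0% = vehicle only and 100% = reference blocker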
m5-HT2A agonist = activates the mouse 5-HT2A serotonin receptor | activation, % at 7.6 µM | CHO-K1 mHTR2A beta-arrestin complementation, luminescence; percent of 30 µM serotonin response | actives 0.66% (n = 360,000);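 active = activation above a run cutoff, the mean activation of all tested compounds plus 3 SD, cut at about 14% in these data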;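 note: 0% = plate median of compound wells and 100% = 30 µM serotonin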
Target sequence (P35363 whole entry, looked up): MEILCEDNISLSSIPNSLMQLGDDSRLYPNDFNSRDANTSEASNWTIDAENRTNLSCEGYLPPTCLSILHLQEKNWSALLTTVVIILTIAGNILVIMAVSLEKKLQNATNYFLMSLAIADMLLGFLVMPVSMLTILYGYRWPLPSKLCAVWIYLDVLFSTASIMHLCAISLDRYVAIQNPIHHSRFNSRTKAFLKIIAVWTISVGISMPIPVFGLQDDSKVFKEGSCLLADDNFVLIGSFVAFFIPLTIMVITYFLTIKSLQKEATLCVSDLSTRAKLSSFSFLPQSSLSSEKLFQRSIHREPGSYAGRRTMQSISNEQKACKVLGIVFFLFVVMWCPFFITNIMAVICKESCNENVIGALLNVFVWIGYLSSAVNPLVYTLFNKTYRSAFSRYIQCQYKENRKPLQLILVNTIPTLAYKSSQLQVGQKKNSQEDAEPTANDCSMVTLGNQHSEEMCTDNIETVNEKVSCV
Rtt109 Vps75 = inhibitors of Candida albicans Rtt109/Vps75 histone acetyltransferase; inhibition, % at 34.9 µM; purified Rtt109/Vps75, ThioGlo CoA-SH fluorescence, 4 h; AID 540336; actives 0.16% (n = 330,000); Q5AAJ8;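 active = inhibition of at least 50% in every replicate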
LANA-H2B inh = blocks KSHV LANA binding to histone H2A/H2B; Q9QR71; AID 2629; actives 0.6% (n = 320,000); inhibition, % (no concentration beside the values); cell-free LANA-H2A/H2B peptide, fluorescence polarization; in the data active = inhibition mostly above about 10%, no sharp cut-off; inactive = mostly below about 6.7%
TLR9-MyD88 block = blocks human TLR9 binding to MyD88; CHO BLA complementation TLR9-MyD88, CCF4 FRET ratio; AID 504734; inhibition, % at 4.98 µM; actives 0.21% (n = 340,000);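 active = inhibition above the mean over all tested compounds plus 3 SD, cut at about 21% in these data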;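 note: 0% = DMSO only wells and 100% = clavulanate BLA inhibitor control wells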
An asterisk follows results filed as active; i = inactive; x = no result shown; + = active, no number; ! = not active in a repeat.

SMILES	TLR4 MyD88 comp	NOD2 RIPK2 PPI	m5-HT2A agonist	Rtt109 Vps75	LANA-H2B inh	TLR9-MyD88 block
CC(OC(=O)c1cnccn1)C(=O)Nc1nc(-c2cccc([N+](=O)[O-])c2)cs1 (stereo unspecified)	x	-4	5	20	x	-3
COCCC1CCCCN1C(=O)c1cc(COc2ccc(C)nc2)on1 (stereo unspecified)	x	-4	3	-7	45*	-1
C=CC[C@@H](CC(=O)NCCO)C(=O)N[C@H](COC(=O)[C@@H](CC=C)Cc1ccc(F)cc1)Cc1c[nH]c2ccccc12	x	3	3	4	+	5
Cc1c(CCO)c(=O)[nH]n1S(=O)(=O)c1ccc(F)cc1	x	-7	2	5	14*	-2
O=C(NCc1ccc(Cl)cc1)[C@@H]1CCCN1S(=O)(=O)c1ccc(Cl)cc1	x	5	0	-6	-1	3
Cc1cc(NC(=O)CSc2nnnn2-c2ccccc2C)no1	x	1	-4	-5	3	-1
COc1ccc(C2NC(=O)C(C#N)=C(S)N2c2cccc(C)c2)cc1OC (stereo unspecified)	-15	6	-3	74*	-5	-4
CC(Sc1ccc(S(=O)(=O)N2CCOCC2)cn1)C(=O)Nc1ccc(Cl)cc1Cl (stereo unspecified)	x	-17	-9	8	24*	3
COc1ccc(CCn2c(=N)c(C(=O)NC3CCCC3)cc3c(=O)n4cccc(C)c4nc32)cc1	x	11	-1	0	-4	-7
C=CCNC(=S)NNC(=O)COc1ccc2cc(Br)ccc2c1	-12	-5	16*	14	-7	-5
O=c1oc2ccc3ccccc3c2cc1-c1nnc(-c2ccccc2)o1	0	-2	5	-62	-3	-3
C[C@@H]1CN([C@H](C)CO)C(=O)CCCn2nncc2CO[C@H]1CN(C)Cc1ccccc1C(F)(F)F	x	-5	8	x	x	3
O=S(=O)(Nc1nc(-c2sccc2Cl)cs1)c1cc(Cl)ccc1Cl	8	-14	20*	33	6	7
O=C(O)c1cccc(Cn2c(Cl)c(/C=N/NC(=O)c3ccccc3Cl)sc2=O)c1	-3	-2	4	-5	1	0
COc1ccc2c(c1)cc1c(=O)n(CC(=O)NCCCN3CCOCC3)nc(C)n12	x	0	-4	2	0	1
CC1(c2nnnn2Cc2ccccc2)CCC(=O)N1Cc1cccc(C(F)(F)F)c1 (stereo unspecified)	x	2	4	x	x	x
CCc1ccc(-c2cn3nc(C)c(C)nc3n2)cc1	27*	8	2	i	2	-1
Cc1cccnc1Nc1nc(-c2ccccc2)cs1	x	3	0	-9	23*	-12
CSc1nc2nc(Cl)c(Cl)nc2[nH]1	x	-8	1	x	x	10
O=[N+]([O-])c1ccc(C(=S)N2CCCC2)cc1	-8	-21	5	-7	+	6
CCN(CC)c1ccc2c(Cl)cc(=O)oc2c1	8	x	x	x	3	x
CCCN(CCC)CC(O)Cn1cc(/C=C/C(=O)c2ccccc2)c2ccccc21 (stereo unspecified)	9	12	-10	0	x	2
O=c1[nH][nH]c2c1[C@H](c1ccccc1)O[C@H](C1CCCCC1)C2	x	-7	-4	x	x	x
O=C1C(Cl)=C(Nc2ccccc2)C(=O)c2ccccc21	-3	5	-2	7	-201	-3
CCN(CC)C(=O)c1ccc(S(=O)(=O)c2ccccc2)cc1	x	-3	3	-2	+	-3
SMILES	TLR4 MyD88 comp	NOD2 RIPK2 PPI	m5-HT2A agonist	Rtt109 Vps75	LANA-H2B inh	TLR9-MyD88 block
COc1ccc(CCNC(=O)c2nonc2N)cc1	-7	-4	4	5	2	-1
CCCCOCCCNC(=O)C[C@@H]1C[C@@]2(C(=O)OCC)CCC=C2N(CCC2=CCCCC2)C1=O	x	4	6	x	x	x
CC(=O)Oc1cccc(N2C(=O)c3ccc(C(=O)O)cc3C2=O)c1	-4	-1	2	-5	1	-7
Cc1oc2c(C)c3oc(=O)c(CCC(=O)NCCN4CCOCC4)c(C)c3cc2c1C	x	-10	-2	-13	14*	-3
COc1ccccc1-c1nnc(NC(C)=O)s1	-16	-4	6	-3	-3	10
C/C(=N/NC(=O)c1cc(-c2cccc([N+](=O)[O-])c2)n[nH]1)c1cccc(O)c1	x	-26	0	-1	15*	-1
Nc1c(C(=O)N2CCCCC2)sc2nc3c(cc12)CCCC3	x	-3	-5	-4	-10	0
CCOc1ccc(C2NC(=O)C(C#N)=C(S)N2c2ccc(OC)cc2)cc1OC (stereo unspecified)	-15	-14	1	144*	-10	-12
